# Measurements as given in PMC11062922 (Nature Chemical Biology, 2023).
# Like-named read-outs stand apart in the source and are kept apart here.
# Experiments:
# Parameters in all cases: species or system human, MV4-11 + K-562 + COLO205 + SK-N-BE2 + OVCAR-8
# AURKA = details: read-out: apparent Kd, n = 1
# BCR = details: read-out: apparent Kd, compound concentrations: 100 nM and 1000 nM (sheet 'Samples'), n = 1
# CAMKK2 = details: read-out: apparent Kd, compound concentrations: 100 nM and 1000 nM (sheet 'Samples'), n = 1
# CHEK1 = details: read-out: apparent Kd, compound concentrations: 100 nM and 1000 nM (sheet 'Samples'), n = 1
# EPHA4 = details: read-out: apparent Kd, compound concentrations: 100 nM and 1000 nM (sheet 'Samples'), n = 1
# EPHA5 = details: read-out: apparent Kd, compound concentrations: 100 nM and 1000 nM (sheet 'Samples'), n = 1
# EPHB2 = details: read-out: apparent Kd, compound concentrations: 100 nM and 1000 nM (sheet 'Samples'), n = 1
# EPHB4 = details: read-out: apparent Kd, compound concentrations: 100 nM and 1000 nM (sheet 'Samples'), n = 1
# MARK3 = details: read-out: apparent Kd, n = 1
# PRKACA = details: read-out: apparent Kd, n = 1
# PRKACB = details: read-out: apparent Kd, n = 1
# TNK1 = details: read-out: apparent Kd, compound concentrations: 100 nM and 1000 nM (sheet 'Samples'), n = 1
# TNK2 = details: read-out: apparent Kd, compound concentrations: 100 nM and 1000 nM (sheet 'Samples'), n = 1
# MAPK10 = details: read-out: apparent Kd, n = 1
# CDK16 = details: read-out: apparent Kd, n = 1
# MAPK9 = details: read-out: apparent Kd, n = 1
# RPS6KA4 = details: read-out: apparent Kd, compound concentrations: 100 nM and 1000 nM (sheet 'Samples'), n = 1
# STK4 = details: read-out: apparent Kd, n = 1
# PRKAG2 = details: read-out: apparent Kd; compound concentrations:100 nM and 1000 nM (sheet 'Samples'); n = 1
# CSNK1D = details: read-out: apparent Kd, compound concentrations: 100 nM and 1000 nM (sheet 'Samples'), n = 1
# [1] = compound concentrations:100 nM and 1000 nM (sheet 'Samples')
compound,measurement,setting,value
Cl.Nc1c(C(=O)c2cccc(C#CCN3CCCCC3)c2)cnn1-c1ccc(F)cc1 [RO1154461-001],potency estimated from few doses,"AURKA; compound concentrations: 100 nM and 1000 nM (sheet 'Samples'), CATDS: 1.31144942702613E-2",784 nM
same,potency estimated from few doses,BCR; CATDS: 1.8870015548456399E-2,336 nM
same,potency estimated from few doses,CAMKK2; CATDS: 1.2329030932227101E-2,934 nM
same,potency estimated from few doses,CHEK1; CATDS: 1.05759590598224E-2,1550 nM
same,potency estimated from few doses,EPHA4; CATDS: 1.83423267934671E-2,356 nM
same,potency estimated from few doses,EPHA5; CATDS: 2.15215497869925E-2,260 nM
same,potency estimated from few doses,EPHB2; CATDS: 2.8724117835498601E-2,156 nM
same,potency estimated from few doses,EPHB4; CATDS: 3.5435159362778398E-2,111 nM
same,potency estimated from few doses,"MARK3; compound concentrations: 100 nM and 1000 nM (sheet 'Samples'), CATDS: 9.8950713499473906E-3",2030 nM
same,potency estimated from few doses,"PRKACA; compound concentrations: 100 nM and 1000 nM (sheet 'Samples'), CATDS: 1.0779981289506101E-2",1440 nM
same,potency estimated from few doses,"PRKACB; compound concentrations: 100 nM and 1000 nM (sheet 'Samples'), CATDS: 1.14120731511483E-2",1190 nM
same,potency estimated from few doses,TNK1; CATDS: 4.5946833879509097E-2,75.5 nM
same,potency estimated from few doses,TNK2; CATDS: 5.6879237534392203E-2,56.1 nM
Cc1cc(-c2ccnc(Nc3cccc(C#N)c3)n2)cc(C)c1O [GSK1440913A],potency estimated from few doses,"MAPK10; compound concentrations: 100 nM and 1000 nM (sheet 'Samples'), CATDS: 8.7033733779345604E-2",990 nM
CNCC#Cc1c(F)ccc2c1/C(=C/c1[nH]ccc1OC)C(=O)N2.Cl [RO0281601-001],potency estimated from few doses,"CDK16; compound concentrations: 100 nM and 1000 nM (sheet 'Samples'), CATDS: 5.4243920353091599E-2",173 nM
same,potency estimated from few doses,"MAPK9; compound concentrations: 100 nM and 1000 nM (sheet 'Samples'), CATDS: 2.4377657095079101E-2",1310 nM
same,potency estimated from few doses,"MARK3; compound concentrations: 100 nM and 1000 nM (sheet 'Samples'), CATDS: 2.1082964771659999E-2",2280 nM
same,potency estimated from few doses,RPS6KA4; CATDS: 3.0047903909945699E-2,696 nM
CN(C)CC(O)COc1ccc(Nc2nccc(-c3cnn4nc(N5CCOCC5)ccc34)n2)cc1 (stereo not drawn) [GW767488X],potency estimated from few doses,CDK16; [1],262 nM
same,potency estimated from few doses,MAPK10; [1],107 nM
same,potency estimated from few doses,MAPK9; [1],134 nM
FC(F)(F)c1ccc(-c2ncn(CCCN3CCOCC3)c2-c2ccncc2)cc1 [SB-217780],potency estimated from few doses,"STK4; compound concentrations: 100 nM and 1000 nM (sheet 'Samples'), CATDS: 0.215555066939567",1540 nM
CCn1c(-c2nonc2N)nc2c(C#CC(C)(C)O)nc(O[C@@H](CN)c3ccccc3)cc21.O=C(O)C(F)(F)F [GSK1007102B],potency estimated from few doses,MARK3; [1],163 nM
same,potency estimated from few doses,PRKACA; [1],37.5 nM
same,potency estimated from few doses,PRKACB; [1],41.1 nM
same,potency estimated from few doses,PRKAG2,121 nM
Cc1ccccc1-n1ncc(C(=O)c2ccccc2)c1N [RO1151248-000],potency estimated from few doses,BCR; CATDS: 2.0148747001584599E-2,1380 nM
same,potency estimated from few doses,CAMKK2; CATDS: 1.8448697661517601E-2,1790 nM
same,potency estimated from few doses,CHEK1; CATDS: 1.9023399407062401E-2,1630 nM
same,potency estimated from few doses,EPHA4; CATDS: 2.34305639617714E-2,955 nM
same,potency estimated from few doses,EPHA5; CATDS: 2.3755462861685599E-2,926 nM
same,potency estimated from few doses,EPHB2; CATDS: 2.84737750154796E-2,640 nM
same,potency estimated from few doses,EPHB4; CATDS: 3.0398268163298901E-2,567 nM
same,potency estimated from few doses,TNK1; CATDS: 3.5283149780083803E-2,439 nM
same,potency estimated from few doses,TNK2; CATDS: 3.5082928227748202E-2,443 nM
CN(c1ccc(NC(=O)NCCN2CCOCC2)cc1)c1ccnc(Nc2ccc(CS(C)(=O)=O)cc2)n1.Cl [GW830365A],potency estimated from few doses,"AURKA; compound concentrations: 100 nM and 1000 nM (sheet 'Samples'), CATDS: 7.5652675544933198E-2",444 nM
same,potency estimated from few doses,TNK1; CATDS: 5.9117233589801498E-2,792 nM
Cc1cccc(Nc2nc(N[C@H]3CCNC3)ncc2C(N)=O)c1.Cl [GSK2197149A],potency estimated from few doses,STK4; [1],1490 nM
O=C(O)C(F)(F)F.O=C(O)C(F)(F)F.O=c1[nH]ccc2nc(N[C@@H]3CCCNC3)nc(Nc3ccc(S(=O)(=O)N4CCOCC4)cc3)c12.O=c1[nH]ccc2nc(N[C@@H]3CCCNC3)nc(Nc3ccc(S(=O)(=O)N4CCOCC4)cc3)c12 [GSK2177277A],potency estimated from few doses,"CDK16; compound concentrations: 100 nM and 1000 nM (sheet 'Samples'), CATDS: 2.61766261640392E-2",32 nM
same,potency estimated from few doses,CHEK1; CATDS: 1.19973934343878E-2,166 nM
same,potency estimated from few doses,CSNK1D; CATDS: 1.4345830153399601E-2,107 nM
same,potency estimated from few doses,EPHA5; CATDS: 6.3188743096270596E-3,1690 nM
same,potency estimated from few doses,"MARK3; compound concentrations: 100 nM and 1000 nM (sheet 'Samples'), CATDS: 1.6672626063874801E-2",76.4 nM
same,potency estimated from few doses,RPS6KA4; CATDS: 8.4573730907670092E-3,470 nM
same,potency estimated from few doses,"STK4; compound concentrations: 100 nM and 1000 nM (sheet 'Samples'), CATDS: 4.9368785940317003E-2",11.7 nM
CN(C)CCNC(=O)Nc1ccc(N(C)c2ccnc(Nc3ccc(CS(C)(=O)=O)cc3)n2)cc1.Cl [GW830900A],potency estimated from few doses,AURKA; [1],893 nM
COc1cc(Nc2nccc(-c3cnn4ncccc34)n2)cc(OC)c1 [GW801372X],potency estimated from few doses,CAMKK2; CATDS: 1.8078594286366201E-2,1750 nM
same,potency estimated from few doses,"CDK16; compound concentrations: 100 nM and 1000 nM (sheet 'Samples'), CATDS: 1.6995450779384601E-2",2320 nM
same,potency estimated from few doses,CSNK1D; CATDS: 1.8156615660070499E-2,1710 nM
same,potency estimated from few doses,"MAPK10; compound concentrations: 100 nM and 1000 nM (sheet 'Samples'), CATDS: 2.5530057385415701E-2",532 nM
same,potency estimated from few doses,"MAPK9; compound concentrations: 100 nM and 1000 nM (sheet 'Samples'), CATDS: 1.8501615721313099E-2",1580 nM
